These results are taken from PubChem BioAssay (Tox21).

A short description of assay [1]: qHTS assay to identify small molecule antagonists of the estrogen receptor alpha (ER-alpha) signaling pathway using the BG1 cell line in the presence of 0.1 nM 17-beta-estradiol - cell viability counter screen (AID 1259241). Note: nearly all actives have a fitted effect of over 40% in size. In short, it runs like this:
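In this screen, hormone-deprived VM7Luc4E2 cells were seeded at 4,000 per well, dosed with compound and 0.1 nM estradiol final, and incubated 22 hr at 37C and 5% CO2; fluorogenic live-cell protease signal reported viability.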

Assay [2] can be described thus: qHTS assay to identify small molecule antagonists of the androgen receptor (AR) signaling pathway using the MDA cell line in the presence of 0.5 nM R1881 - cell viability counter screen (AID 1259242). Note: nearly all actives have a fitted effect of over 45% in size. An outline of the steps:
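Cytotoxicity toward MDA-kb2 cells is measured by CellTiter-Fluor live-cell protease fluorescence after 16 hr compound exposure at 37C in the presence of 0.5 nM R1881 stimulator.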

Assay [3] addresses Androgen receptor (Homo sapiens) (UniProt P10275). In words: qHTS assay to identify small molecule antagonists of the androgen receptor (AR) signaling pathway using the MDA cell line in the presence of 0.5 nM R1881 (AID 1259243). Note: nearly all actives have a fitted effect of over 50% in size. An outline of the steps: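 Steps: seed MDA-kb2 cells, incubate 5 hr at 37C; pin-transfer compounds in DMSO; add R1881 to 0.5 nM final; incubate 16 hr; add ONE-Glo, wait 30 min at room temperature; read luminescence.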
(In general: In qHTS, concentration-response curves come from the screen itself.)

In assay [4] the target is Estrogen receptor (Homo sapiens) (UniProt P03372). In words: qHTS assay to identify small molecule antagonists of the estrogen receptor alpha (ER-alpha) signaling pathway using the BG1 cell line in the presence of 0.1 nM 17-beta-estradiol (AID 1259244). Note: nearly all actives have a fitted effect of over 50% in size. Note: potency is the fitted concentration of half-maximal effect. An outline of the steps:
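After 5 days in hormone-depleted medium (charcoal-stripped serum, no phenol red), VM7Luc4E2 cells were seeded, incubated 24 h, then co-treated with compound and 0.1 nM (final) estradiol for 22 h before luminescence detection.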

Assay [5] is described as follows: qHTS assay to identify small molecule phospholipidosis (PLD) inducers (AID 1259344; active = well fitted curve in the direction sought with a large enough effect; an effect the other way counts as inactive or inconclusive). An outline of the steps: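 HepG2 cells, 900/well, treated with compound plus LipidTOX Red for 24 h at 37 C; amiodarone positive and DMSO negative controls. Fixed with paraformaldehyde/Hoechst, then high-content imaging scored LipidTOX pit count and integrated intensity per well and per cell.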

The nature of assay [6]: qHTS assay to identify small molecule HDAC inhibitors (AID 1259364). Note: nearly all actives have a fitted effect of over 45% in size. Note: potency is the fitted concentration of half-maximal effect. In short, it runs like this: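 Homogeneous cell-based luminescent assay of endogenous class I/II HDAC activity; HCT-116 cells, 2 h compound exposure, 30 min HDAC-Glo development at RT.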
Assay [7] can be described thus: qHTS assay to identify small molecule HDAC inhibitors - cell viability counter screen (AID 1259365). Note: series mostly up to about 92 µM; nearly all actives have a fitted effect of over 50% in size. In short, it runs like this: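 Measured quantity is CellTiter-Glo luminescence from wild-type HCT-116 cells after compound incubation of 2hr at 37C, 5% CO2; reagent developed 30min at room temperature.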
Assay [8] can be described thus: qHTS assay to identify small molecule agonists of the sonic hedgehog signaling (Shh) pathway - cell viability counter screen (AID 1259366). Note: nearly all actives have a fitted effect of over 50% in size. In short, it runs like this: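 In quantitative high-throughput format, 3T3 Gli1-Luc cells were exposed to compounds for 24hr and multiplexed for viability using CellTiter-Fluor, incubated 1hr at 37C before the fluorescence read.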

Assay [9] in a line: qHTS assay to identify small molecule antagonists of the sonic hedgehog signaling (Shh) pathway - cell viability counter screen (AID 1259367). Note: nearly all actives have a fitted effect of over 55% in size. In short, it runs like this:
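NIH/3T3-derived Gli1-Luc reporter cells, 2,000/well, plated 4 hr before compound addition, then stimulated with conditioned medium for 24 hr at 37C. Viability measured in the same wells by CellTiter-Fluor fluorescence, reagent added at 23 hr for 1 hr.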

A short description of assay [10]: qHTS assay to identify small molecule agonists of the sonic hedgehog signaling (Shh) pathway (AID 1259368; calls by dose curve;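 note: NIH/3T3-derived 3T3Gli1-Luc cells carrying a stable Gli1-driven firefly luciferase reporter; series mostly up to about 92 µM; nearly all actives have a fitted effect of over 15% in size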). In short, it runs like this: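 Steps: seed 3T3 Gli1-Luc cells, incubate 4 hr at 37 C, pin-transfer compounds in DMSO alongside a positive control, incubate 24 hr, add luciferase detection reagent, wait 30 min at room temperature, read luminescence.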
A short description of assay [11]: qHTS assay to identify small molecule antagonists of the sonic hedgehog signaling (Shh) pathway (AID 1259369; calls by dose curve; note: nearly all actives have a fitted effect of over 45% in size; note: potency is the fitted concentration of half-maximal effect). In short, it runs like this: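 Inhibition of Shh signalling is measured as reduced Gli1-response-element firefly luciferase output in an NIH/3T3-derived stable reporter clone stimulated with conditioned medium for 24hr.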
A short description of assay [12]: qHTS assay to identify small molecule agonists of the androgen receptor (AR) signaling pathway in the presence of an antagonist - cell viability counter screen (AID 1259379).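 Note: MDA-kb2 human breast cancer cells carrying an MMTV luciferase reporter; series mostly up to about 92 µM; nearly all actives have a fitted effect of over 25% in size.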 An outline of the steps:
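Fluorescence from CellTiter-Fluor, added after 15 hr and read 1 hr later, gave cell viability. Cells were MDA-kb2 exposed to compounds (15 concentrations) in the presence of 3.0uM nilutamide at 37C, 0% CO2.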

Assay [13] in a line: qHTS assay to identify small molecule agonists of the estrogen receptor beta (ER-beta) signaling pathway - cell viability counter screen (AID 1259380). Note: nearly all actives have a fitted effect of over 30% in size. Note: potency is the fitted concentration of half-maximal effect. In short, it runs like this:
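Same-well viability counter screen. Cells: ER-beta-UAS-bla HEK293T, plated 6 hr before compound, in 2% charcoal-stripped FBS. Compound exposure 16 hr, 37C; viability by CellTiter-Glo luminescence after 30 min at room temperature.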

The target of assay [14] is Androgen receptor (Homo sapiens) (UniProt P10275). The experiment in a line: qHTS assay to identify small molecule agonists of the androgen receptor (AR) signaling pathway in the presence of an antagonist (AID 1259381; calls by dose curve; note: nearly all actives have a fitted effect of over 15% in size). An outline of the steps: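 Cells are MDA-kb2 (human breast carcinoma, MMTV-luc, AR/GR responsive). Nilutamide is present at 3.0uM final throughout; compounds are added at 15 concentrations and incubated 16hr at 37C before ONE-Glo luminescence detection.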

Assay [15] is described as follows: qHTS assay to identify small molecule antagonists of the estrogen receptor beta (ER-beta) signaling pathway - cell viability counter screen (AID 1259382). Note: series mostly up to about 92 µM; nearly all actives have a fitted effect of over 55% in size. In short, it runs like this: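 Following a 6 hr plating period, HEK293T cells carrying a UAS-driven beta-lactamase reporter under ER-beta control received compounds and 1nM E2 (final). After 16 hr at 37C and 2 hr substrate loading, CellTiter-Glo luminescence indicated viability.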

The target of assay [16] is Estrogen receptor (Homo sapiens) (UniProt P03372). The experiment in a line: qHTS assay to identify small molecule agonists of the estrogen receptor alpha (ER-alpha) signaling pathway in the presence of an antagonist (AID 1259383; calls by dose curve; note: top concentration of the series differs between compounds; nearly all actives have a fitted effect of over 15% in size). An outline of the steps: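 Cells are hormone-deprived for 5 days (charcoal-stripped FBS, no phenol red), plated for 24hr, spiked with 10.0nM ICI-182,780, then dosed at 15 concentrations. After 22hr at 37C, ONE-Glo luminescence reports ERE-luciferase activity.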

Assay [17] can be described thus: qHTS assay to identify small molecule agonists or antagonists of the thyroid stimulating hormone receptor (TSHR) signaling pathway - wild type cell line counter screen (AID 1259384; calls by dose curve). In short, it runs like this: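 Wild-type Hek293 cells, 800/well, 18 h at 37C, then compound with Ro20-1724 for 30 min RT. cAMP by HTRF (cAMP-d2/anti-cAMP cryptate), 1 h RT, fluorescence read. 15 concentrations, triplicates.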

For assay [18], the target named is Thyrotropin receptor (Homo sapiens) (UniProt P16473). The experiment in a line: qHTS assay to identify small molecule antagonists of the thyroid stimulating hormone receptor (TSHR) signaling pathway (AID 1259385; calls by dose curve; note: nearly all actives have a fitted effect of over 20% in size). In short, it runs like this:
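TSHR-HEK293 cells (800/well) plated 18 h, then compounds with Ro20-1724 and TSH at 1.5 ng/mL final, 30 min at room temperature. cAMP quantified by HTRF (cAMP-d2/anti-cAMP-cryptate, 1 h); 15 concentrations in triplicate.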

For assay [19], the target named is Estrogen receptor beta (Homo sapiens) (UniProt Q92731). In words: qHTS assay to identify small molecule agonists of the estrogen receptor beta (ER-beta) signaling pathway (AID 1259377; active = well fitted activation curve with a large enough effect in the signal ratio in the repeat runs, not every such curve was filed as active; the % refers to the signal ratio). An outline of the steps:
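Reporter cells (HEK293T, ER-beta-UAS-bla) receive compounds or DMSO after a 6 hr pre-incubation. They then incubate 16 hr at 37C/5% CO2, and fluorescence from LiveBLAzer B/G substrate is measured after 2 hours at room temperature.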

Assay [20] shares this target. In words: qHTS assay to identify small molecule antagonists of the estrogen receptor beta (ER-beta) signaling pathway (AID 1259378; active = well fitted inhibition curve with a large enough effect in the signal ratio in the repeat runs, not every such curve was filed as active; the % refers to the signal ratio). In short, it runs like this: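 ER-beta-UAS-bla HEK293T cells in 2% charcoal-stripped FBS medium treated with compound plus 1nM final 17-beta-estradiol for 16 hr at 37C. Beta-lactamase reporter read by FRET substrate fluorescence after 2 hours at room temperature.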

The structures appear in SMILES notation. Several values for one entry are separate records, joined by “and”; a condition that tells them apart may be missing. Equal values may be shown once. Results filed as inconclusive are left out. The source holds several records for some structures; these can differ, active in one and inactive in another. Activity calls are given as the source filed them. Unless noted, calls come from the whole dose curve; as a rule, active = well fitted curve in the direction sought with a large enough effect in the repeat runs; inconclusive = weak or mixed curves; inactive = no such curve, though single readings can be large; an effect the other way counts as inactive or inconclusive.

Sequence of Estrogen receptor (Homo sapiens) (P03372 whole entry, looked up): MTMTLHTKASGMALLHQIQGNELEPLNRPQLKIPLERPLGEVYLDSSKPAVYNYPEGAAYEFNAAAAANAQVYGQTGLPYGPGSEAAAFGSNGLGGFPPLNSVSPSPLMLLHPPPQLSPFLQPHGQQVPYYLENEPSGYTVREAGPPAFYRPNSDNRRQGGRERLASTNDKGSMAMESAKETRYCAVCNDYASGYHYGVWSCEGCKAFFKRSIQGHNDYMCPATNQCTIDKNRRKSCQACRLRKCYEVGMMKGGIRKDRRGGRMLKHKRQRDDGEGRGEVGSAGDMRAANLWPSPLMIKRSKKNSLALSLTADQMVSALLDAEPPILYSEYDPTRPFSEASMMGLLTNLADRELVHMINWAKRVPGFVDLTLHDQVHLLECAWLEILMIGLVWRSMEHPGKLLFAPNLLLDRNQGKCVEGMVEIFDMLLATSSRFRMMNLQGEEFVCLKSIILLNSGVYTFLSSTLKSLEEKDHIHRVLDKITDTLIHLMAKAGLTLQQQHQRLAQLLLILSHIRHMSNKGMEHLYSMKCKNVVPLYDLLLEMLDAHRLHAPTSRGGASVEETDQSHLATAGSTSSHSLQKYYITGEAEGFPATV
Sequence of Estrogen receptor beta (Homo sapiens) (Q92731 whole entry, looked up): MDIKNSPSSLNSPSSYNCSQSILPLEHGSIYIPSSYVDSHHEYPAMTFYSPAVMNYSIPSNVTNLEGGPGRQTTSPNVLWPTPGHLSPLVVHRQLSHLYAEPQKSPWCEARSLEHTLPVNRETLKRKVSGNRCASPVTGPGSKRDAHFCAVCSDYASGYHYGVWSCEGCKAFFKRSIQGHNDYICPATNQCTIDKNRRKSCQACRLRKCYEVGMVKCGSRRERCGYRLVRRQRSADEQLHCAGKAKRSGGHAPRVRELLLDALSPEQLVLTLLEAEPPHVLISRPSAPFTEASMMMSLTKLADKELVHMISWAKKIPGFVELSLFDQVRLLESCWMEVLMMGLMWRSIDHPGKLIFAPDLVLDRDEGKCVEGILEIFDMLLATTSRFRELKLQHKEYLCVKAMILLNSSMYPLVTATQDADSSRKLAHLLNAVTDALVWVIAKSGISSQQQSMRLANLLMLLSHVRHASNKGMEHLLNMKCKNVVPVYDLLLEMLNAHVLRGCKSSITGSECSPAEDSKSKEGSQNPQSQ
Sequence of Androgen receptor (Homo sapiens) (P10275 whole entry, looked up): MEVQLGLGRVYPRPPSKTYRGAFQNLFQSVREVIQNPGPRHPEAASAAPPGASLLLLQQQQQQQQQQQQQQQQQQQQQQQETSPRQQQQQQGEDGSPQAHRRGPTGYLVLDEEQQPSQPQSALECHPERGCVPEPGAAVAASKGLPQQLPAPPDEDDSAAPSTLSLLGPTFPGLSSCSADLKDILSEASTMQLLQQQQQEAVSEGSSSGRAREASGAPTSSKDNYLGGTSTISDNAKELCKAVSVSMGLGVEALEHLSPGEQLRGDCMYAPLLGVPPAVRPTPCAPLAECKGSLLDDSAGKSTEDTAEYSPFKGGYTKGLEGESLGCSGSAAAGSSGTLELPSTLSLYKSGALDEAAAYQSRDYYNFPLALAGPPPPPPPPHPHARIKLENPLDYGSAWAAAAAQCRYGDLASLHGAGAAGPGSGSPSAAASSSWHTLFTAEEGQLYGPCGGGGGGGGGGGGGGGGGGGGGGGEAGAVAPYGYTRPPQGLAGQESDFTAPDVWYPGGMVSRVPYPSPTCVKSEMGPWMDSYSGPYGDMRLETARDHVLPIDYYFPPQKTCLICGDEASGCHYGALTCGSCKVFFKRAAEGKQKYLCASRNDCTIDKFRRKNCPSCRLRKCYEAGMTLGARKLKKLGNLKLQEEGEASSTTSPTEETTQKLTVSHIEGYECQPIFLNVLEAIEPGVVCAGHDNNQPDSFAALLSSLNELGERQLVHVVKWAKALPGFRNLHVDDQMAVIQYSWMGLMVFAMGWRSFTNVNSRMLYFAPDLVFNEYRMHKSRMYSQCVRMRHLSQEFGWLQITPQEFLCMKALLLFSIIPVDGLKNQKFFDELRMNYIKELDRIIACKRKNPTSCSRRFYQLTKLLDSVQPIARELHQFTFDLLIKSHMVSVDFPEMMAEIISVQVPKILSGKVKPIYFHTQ
Sequence of Thyrotropin receptor (Homo sapiens) (P16473 whole entry, looked up): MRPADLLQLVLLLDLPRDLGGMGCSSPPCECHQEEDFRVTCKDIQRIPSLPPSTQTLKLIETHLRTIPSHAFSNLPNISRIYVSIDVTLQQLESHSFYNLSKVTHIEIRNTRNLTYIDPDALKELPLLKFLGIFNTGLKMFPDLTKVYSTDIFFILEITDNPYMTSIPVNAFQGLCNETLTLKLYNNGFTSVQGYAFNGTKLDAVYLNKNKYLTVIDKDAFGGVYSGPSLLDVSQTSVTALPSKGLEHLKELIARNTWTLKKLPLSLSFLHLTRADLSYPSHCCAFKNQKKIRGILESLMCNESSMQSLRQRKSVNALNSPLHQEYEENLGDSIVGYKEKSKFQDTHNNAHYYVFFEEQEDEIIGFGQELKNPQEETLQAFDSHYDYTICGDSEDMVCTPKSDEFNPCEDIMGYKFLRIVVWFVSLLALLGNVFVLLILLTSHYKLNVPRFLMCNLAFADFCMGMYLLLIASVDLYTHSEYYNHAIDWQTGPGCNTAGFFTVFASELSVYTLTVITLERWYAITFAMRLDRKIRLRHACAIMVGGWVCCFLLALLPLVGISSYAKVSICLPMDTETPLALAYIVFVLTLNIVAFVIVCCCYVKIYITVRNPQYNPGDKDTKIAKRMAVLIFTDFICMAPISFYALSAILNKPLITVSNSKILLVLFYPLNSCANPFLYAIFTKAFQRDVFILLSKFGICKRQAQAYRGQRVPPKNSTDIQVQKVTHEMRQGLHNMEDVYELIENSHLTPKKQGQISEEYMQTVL

Regarding `CCCCC(CC)COC(=O)/C=C/c1ccc(OC)cc1` (stereo not drawn), the Potency entry in assay [1], in [2], in [3], in assay [4], in [6] and in assay [8] was “inactive” each time. The Potency result in assay [9], in [11], in assay [12], in assay [13], in [14] and in assay [15] was “inactive” in each case. Also, the Potency result in assay [16] was “inactive”. The compound was classed as inactive in assay [5], in assay [7], in assay [10], in assay [17] and in assay [18].
In the case of `Cc1ccc(O)cc1`, the Potency result in assay [1], in assay [2], in [3], in [6], in [8] and in assay [9] was “inactive” each time. Besides, the Potency entry in assay [11], in assay [20], in [12], in assay [13], in assay [14] and in [15] was “inactive” throughout. The result in [5], in [7], in assay [10], in assay [19], in [17] and in [18] was inactive.
For the compound `N=C(N)c1ccc(OCCCCCOc2ccc(C(=N)N)cc2)cc1`, the Potency result in assay [1], in assay [2], in assay [8], in assay [9], in assay [12] and in assay [13] was “inactive” each time. Further, the Potency result in assay [15] and in [16] was “inactive” in each case. For the same compound, the Potency in assay [4] is 13.6 µM (active) and 18.5 µM (active); in assay [6], 8.59 µM (active) and 9.26 µM (active); in assay [11], 3.84 µM (active) and 2.33 µM (active) and 18.8 µM (active). Moreover, the result in assay [5], in assay [7], in assay [10], in assay [17] and in [18] was inactive.
`O=c1cc[nH]c(=S)[nH]1`: the Potency result in assay [1], in assay [2], in [4], in assay [6], in [8] and in assay [9] was “inactive” in each case. Moreover, the Potency entry in [11], in [20], in [12], in assay [13], in [15] and in assay [16] was “inactive” each time. Further, the compound was classed as inactive in assay [5], in [7], in [10], in assay [19], in assay [17] and in [18].
Take `O=C(O)CCCCC(=O)O`: the Potency result in [1], in assay [2], in assay [4], in [6], in assay [8] and in assay [9] was “inactive” in each case. Besides, the Potency result in assay [11], in assay [12], in assay [13], in [15] and in assay [16] was “inactive” each time. The outcome in [5], in assay [7], in assay [10], in assay [17] and in [18] was inactive.
Consider `O=c1ccc2ccccc2o1`, for which the Potency entry in assay [1], in assay [2], in assay [4], in assay [6], in assay [8] and in assay [11] was “inactive” throughout. Besides, the Potency entry in [20], in assay [12], in assay [13], in [15] and in [16] was “inactive” throughout. The outcome in assay [5], in assay [7], in assay [10], in assay [19], in assay [17] and in assay [18] was inactive.
Turning to `Cc1ccc(C)c(OCCCC(C)(C)C(=O)O)c1`, the Potency result in assay [1], in assay [2], in assay [3], in [4], in assay [6] and in assay [8] was “inactive” in each case. For the same compound, the Potency entry in [11], in assay [20], in [12], in assay [13], in assay [14] and in assay [15] was “inactive” throughout. The Potency entry in [16] is “inactive”. The call in assay [5], in [7], in assay [10], in assay [19], in assay [17] and in [18] was inactive.
With `NC(=O)c1cnccn1`, the Potency entry in assay [1], in assay [2], in [4], in assay [6], in assay [8] and in [9] was “inactive” throughout. Further, the Potency entry in assay [11], in assay [20], in [12], in [15] and in assay [16] was “inactive” each time. Also, the call in assay [5], in assay [7], in [10] and in assay [19] was inactive. In addition, the Potency result in assay [13] was “inactive and 33.5 µM (active)”.
